# HCMV inh: blocks human cytomegalovirus replication | HFF cells, HCMV-luciferase reporter, 72 h; hits give low values | activity change, negative = inhibition, % at 57.5 µM | hit rate 4.5% among 410,000; in the data active = activity change below about -60%; inconclusive = no clear call, values can overlap the other calls; inactive = above about -39%
#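 Human foreskin fibroblasts infected with luciferase-reporter HCMV at MOI 1 PFU/cell, compounds at two doses. Luciferase measured 72 h post infection; normalized to buffer-only basal and Salinomycin (10uM) controls.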
# Giardia FBPA inh: blocks Giardia fructose-bisphosphate aldolase activity; purified Giardia FBPA; Potency, µM (doses to about 59.6 µM), for the others: at the top dose activity, negative = inhibition, most hits filed as inhibitors; hit rate 0.71% among 290,000; AID 2451; also: potency is read from the fitted curve at half-maximal effect; nearly all actives have a fitted effect of over 55% in size
# Target sequence (A8B2U2 whole entry, looked up): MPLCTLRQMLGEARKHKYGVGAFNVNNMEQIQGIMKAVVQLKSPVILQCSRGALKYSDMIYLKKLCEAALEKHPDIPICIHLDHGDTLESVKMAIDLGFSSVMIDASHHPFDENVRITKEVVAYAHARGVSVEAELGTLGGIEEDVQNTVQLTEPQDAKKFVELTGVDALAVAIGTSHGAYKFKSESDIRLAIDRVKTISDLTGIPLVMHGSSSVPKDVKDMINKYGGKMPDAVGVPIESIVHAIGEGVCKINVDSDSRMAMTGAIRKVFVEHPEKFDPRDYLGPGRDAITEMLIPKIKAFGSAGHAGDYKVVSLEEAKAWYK
#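 40 nM FBPA preincubated 10 min at RT with compound (up to 57.5 uM final), then substrate plus GAPDH/TPI/NAD/arsenate coupling and diaphorase/resazurin added. Fluorescence read after 20 min at RT, 525/598 nm.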
# Pf growth 48h: P. falciparum growth inhibition at 48 hours (one generation). P. falciparum luciferase growth in erythrocytes, 48 h. Potency, µM (titrated, usually from 28.7 µM), without a hit: at the top dose activity change, negative = inhibition, hits mostly inhibitors. AID 504832. hit rate 5.9% among 310,000; also: potency is read from the fitted curve at half-maximal effect
#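 Firefly luciferase activity from engineered P. falciparum reports growth; inhibitors lower the luminescent signal. Cultures contained 2% hematocrit erythrocytes at 0.1% final parasitemia.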
# Sm TGR block: blocks Schistosoma mansoni thioredoxin glutathione reductase | Q962Y6 | purified TGR, DTNB reduction, TNB absorbance 405 nm | Potency, µM (highest dose often 114 µM), for the others: at the highest dose activity change, negative = inhibition, actives largely listed as inhibitors | hit rate 3% among 360,000 | AID 485364; also: potency is read from the fitted curve at half-maximal effect; nearly all actives have a fitted effect of over 60% in size
#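 First, TGR (20 nM dispensed) and NADPH were mixed with compound. Second, a 15 min room-temperature incubation followed. Third, further NADPH and then DTNB were added to start the reaction. Finally, TNB absorbance was monitored kinetically.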
# Pf growth 96h: inhibits malaria parasite growth, 96 h; AID 504834; hit rate 6.9% among 320,000; Potency, µM (doses to about 28.7 µM), without a hit: top-dose activity change, negative = inhibition, most hits filed as inhibitors; P. falciparum luciferase reporter growth, 96 h; also: potency is read from the fitted curve at half-maximal effect
#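 Cell-based qHTS: luciferase-tagged P. falciparum in erythrocytes (2% hematocrit, 0.05% parasitemia final) incubated with compounds for 96 hours, 37 C, 5% CO2; luciferase detection reagent then added and luminescence measured.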
# * marks the source's active call; other numbers are inactive results; ? = inconclusive; / = no result shown; [ ] = another dose, or the depositor's remark. Most compounds without a hit are left out; they make up all but 14% or so of the library. Unless noted, calls follow the shape of the dose curve; as a rule, active = well fitted curve in the direction sought with a large enough effect; inconclusive = small, poorly fitted or top-dose-only effect, or another doubt; inactive = no such curve, though single readings can be large; an effect the other way counts as inactive or inconclusive. % is scaled to controls: 0 for no effect and ±100 for the full control effect.
SMILES,HCMV inh,Giardia FBPA inh,Pf growth 48h,Sm TGR block,Pf growth 96h
COCCSc1nc2sc3c(c2c(=O)n1-c1ccccc1)CCN(C)C3,/,-28%,/,-34%,?
CC(C)CCN(Cc1ccco1)S(=O)(=O)c1csc(C(N)=O)c1,0,14%,7%,?,-21%
Cc1ccc(SCc2[nH]nc3c2C(c2ccc(C)o2)C(C#N)=C(N)O3)cc1 (centres undefined),-12,?,25%,25µM*,-2%
O=C(N/N=C/C(Cl)=C/c1ccccc1)c1ccccc1F,6,-12%,-35%,8%,?
CC(C)(C)NC(=O)/C(=C/c1ccco1)c1ccccc1,29,-1%,-10%,?,84%
COc1cc(NC(=O)c2ccco2)c(OC)cc1NC(=O)CCC(=O)Nc1cccc(C)c1C,-29,4%,12%,0%,5.2µM*
CCN(c1ccccc1)S(=O)(=O)c1ccc(C(=O)Nc2ccc(C)cn2)cc1,-36,/,?,10%,?
Cn1cc([N+](=O)[O-])c(C(=O)Nc2ccc(C(=O)N3CCCCC3)cc2)n1,-34,1%,9%,8%,-10%
CCCC(=O)Nc1cc(C)cn(Cc2c(F)cccc2Cl)c1=O,-2,-21%,-4%,20%,?
CC1Cc2ccccc2N1C(=S)Nc1cccc(S(=O)(=O)N(C)C)c1 (centres undefined),-16,-18%,10%,50µM*,11%
Cn1c(=O)c2sccc2n2c(CCC(=O)NCc3ccccc3)nnc12,6,/,/,5%,/
CC(=O)OCC(NC(=O)C(CCCCNC(=O)OCc1ccccc1)NC(=O)OC(C)(C)C)C1OC(n2ccc(=O)[nH]c2=O)C(OC(C)=O)C1OC(C)=O (centres undefined),/,8%,/,/,/
Cc1cccc(OCC(=O)NCc2ccccc2)c1,16,-7%,24%,-3%,9.3µM*
c1ccc(CNc2nc(NCC3CC3)nc3cc(-c4ccccc4)sc23)cc1,-20,/,/,/,/
C/C=C/c1cccc(-c2nc(C(=O)NC3CCC3)cc3c2[C@@H](CCO)N(S(=O)C(C)(C)C)C3)c1 (some centres undefined),-9,/,/,/,/
CC(=O)N(CCc1cccc(C)c1)Cc1cc2ccc(C)cc2[nH]c1=O,-4,-1%,-26%,-37%,0.074µM*
O=C(c1ccc(C(F)(F)F)cc1)N1CCC(=O)N(C(COCc2ccccc2)Cc2ccccc2)CC1 (centres undefined),-6,-10%,?,-5%,8.3µM*
CC1CCN(C(=O)COC(=O)C2CCN(S(=O)(=O)c3ccc4c(c3)OCCO4)CC2)CC1,-31,/,-16%,-25%,7%
COc1ccc(N2C(=O)NC(=O)/C(=C/c3cccc(OC(=O)c4cccs4)c3)C2=O)cc1Cl,23,-1%,3%,14µM*,-11%
CC(C)c1nnc(NC(=O)CSc2nc3ccccc3s2)s1,-73*,6%,8%,3%,/
CCOC(=O)C(C)/C(C)=N/NC(=O)c1cc2ccccc2cc1O (centres undefined),-74*,-20%,?,-10%,?
CCn1c(C(=O)NCc2ccc(OC(C)C)cc2)cc2oc3ccccc3c21,-79*,/,/,3%,/
C/C(=N\NS(=O)(=O)c1ccc(Cl)cc1)c1ccc(O)cc1,35,0%,0%,-18%,25%
Cc1c(C(=O)NCc2ccccc2CN2CCCC2)oc2c(F)cccc12,-14,/,13µM*,-9%,?
CCOc1ccc(OCc2ccc(C(=O)Nc3cccnc3)o2)cc1,94,/,12µM*,-28%,9.3µM*
SMILES,HCMV inh,Giardia FBPA inh,Pf growth 48h,Sm TGR block,Pf growth 96h
COC(=O)Cc1ccc(NC(=S)NC2CC2)cc1,48,1%,9%,45µM*,20%
O=C(c1nc2ccccn2c1CNCCCn1cccn1)N1CCCC1,5,6%,-4%,-13%,13µM*
O=C(CN1CCN(Cc2ccccc2Cl)CC1)N/N=C/c1ccco1,4,-1%,0%,0%,15%
O=C(NCCc1c[nH]c2ccccc12)c1cccc(S(=O)(=O)Nc2ccccc2Cl)c1,-100*,6%,5%,0%,?
O=C(NC1CCCCC1)C1CCN(C(=O)NCc2ccccc2)CC1,4,4%,-13%,6%,/
COc1cc2c(cc1OC)CN(c1ccc(C(F)(F)F)cn1)CC2,-35,-3%,19%,3%,38%
CC(=O)Nc1ccc(-c2cc(-c3ccccc3)nc(-c3ccccc3)n2)cc1,-18,0%,?,5%,1.3µM*
C[C@H]1CN([C@@H](C)CO)S(=O)(=O)c2ccc(Br)cc2O[C@@H]1CN(C)S(=O)(=O)c1ccccc1F,33,/,/,/,/
COc1ccccc1CNc1cc(-c2ccc(C(=O)N(C)C)cc2)ncn1,/,-1%,/,/,/
N#Cc1ccc(NS(=O)(=O)c2ccc(-c3cnc(C4CC4)o3)cc2)cc1,-7,/,/,6%,/
COc1cc2ccccc2cc1C(=O)NNC(=O)c1ccccc1O,-91*,/,?,0%,?
O=C(Nc1ccc(Cl)cc1)c1cccs1,41,-10%,39%,2%,15%
CCOc1ccccc1N(CC(=O)N1CCC(C(N)=O)CC1)S(=O)(=O)c1ccc(SC)cc1,-70*,/,-7%,-31%,-14%
CCCCCN(C(=O)CCC(=O)OCC(=O)c1ccc(C(C)CC)cc1)c1c(N)n(CCCC)c(=O)[nH]c1=O (centres undefined),/,/,10µM*,6%,?
CCCCN(C)C(=O)CS(=O)(=O)Cc1nc(-c2cccc(OC)c2)oc1C,-33,9%,30%,22µM*,-2%
CCOc1ccccc1CNc1ncnc2c1nc1n2CCCC1,-81*,/,/,0%,/
CC1=CC(c2ccc(Cl)cc2)n2nc(NC(=O)c3ccccc3)nc2N1 (centres undefined),-10,-1%,?,45µM*,/
CC(=O)N(CCc1ccccc1C)Cc1cc2ccc(C)cc2[nH]c1=O,?,-1%,-23%,-21%,-27%
O=c1c(CCc2ccccc2)nc2cnc(N3CCOCC3)nc2n1-c1ccccc1,/,12%,/,/,/
O=C(Oc1ccc(=O)[nH]n1)c1ccccc1,7,/,/,/,/
CC1CC(C)CN(C(=O)c2ccc3c(=O)n(Cc4ccc5c(c4)OCO5)c(=S)[nH]c3c2)C1 (centres undefined),-81*,18%,-5%,0%,7.4µM*
Cc1cc(Nc2ccc(O)cc2)ccc1N,/,/,?,2µM*,?
CC(C)=CC(=O)OCC(=O)Nc1ccc(F)cc1Cl,-29,0%,/,14%[11.4 µM],56%
Cc1cc(Br)ccc1NC(=O)C(Cc1ccccc1)NS(=O)(=O)c1ccc(Br)s1 (centres undefined),-104*,/,/,-3%,/
